CtBP-E1A inh = qHTS Assay for Inhibitors of the CtBP/E1A Interaction; AID 651724, 2012; activity change, % (concentration not given with the values); AlphaScreen GST-E1A/His-CtBP binding, 1536-well; stronger effect = lower value; 340,000 compounds, 0.49% hits; CtBP / adenovirus E1A interaction (AlphaScreen)
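In 5 uL wells, 23 nL compound meets equimolar GST-E1A and His-CtBP (5X stock 125 nM each) for 2 h, 37 °C. Beads (5X, 50 ug/mL) then 1 h, 37 °C, dark.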
Mito fusion act = qHTS Assay for Small Molecule Inhibitors of Mitochondrial Division or Activators of Mitochondrial Fusion; Potency, µM (highest dose often 46.1 µM), actives largely listed as activators; 320,000 compounds, 0.23% hits; S. cerevisiae fusion-defective mutant growth rescue, CellTiterGlo 48 h; active = well fitted activation curve with a large enough effect; inconclusive = small, poorly fitted or top-dose-only effect; inactive = no such curve, though single readings can be large or run the other way; also: nearly all actives have a fitted effect of over 45% in size
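Yeast fusion mutant, YPEG (non-fermentable carbon), compound, 48 h at 37C non-permissive; CellTiterGlo added, 10 min RT, luminescence read. Rescued growth = division inhibition.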
uPA surface inh = qHTS for Inhibitors of Cell Surface uPA Generation | cell surface uPA generation assay, qHTS | Potency, µM (highest dose often 38.3 µM), most hits filed as inhibitors | 330,000 compounds, 0.31% hits | AID 540303, 2011; active = well fitted inhibition curve with a large enough effect; inconclusive = small, poorly fitted or top-dose-only effect; inactive = no such curve, though single readings can be large or run the other way; tested in mouse RAW 264.7 cells; also: nearly all actives have a fitted effect of over 55% in size
Six1-Eya2 blk = qHTS Assay for Inhibitors of the Six1/Eya2 Interaction. Homeobox protein SIX1 (Homo sapiens) + Protein phosphatase EYA2 (Homo sapiens), …. 360,000 compounds, 0.56% hits. AID 651725, 2012. AlphaScreen GST-Six1/His-Eya2 binding, biochemical; stronger effect = lower value. activity change, % (no concentration beside the values)
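Six1/Eya2 binding was read as AlphaScreen signal after compounds were pinned into GST-Six1 plus His-tagged Eya2 (5X stock 250/500 nM) in pH 8.0 Tris/NaCl/TCEP buffer, beads added, then incubated 1 h, 37 C, dark.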
MBNL1 CUG block = qHTS Assay for Inhibitors of MBNL1-poly(CUG) RNA binding; Muscleblind-like protein 1 (Homo sapiens), Q9NR56; TR-FRET MBNL1-His/biotin-(CUG)12 binding, 665/545 ratio; Potency, µM (titrated, usually from 57.5 µM), most hits filed as inhibitors; 280,000 compounds, 0.036% hits; AID 2675, 2010; active = well fitted inhibition curve with a large enough effect in the signal ratio, with a control signal flat, not every such curve was filed as active; inconclusive = small, poorly fitted or top-dose-only effect, or effect the other way, or a change in a side signal; inactive = no such curve, though single readings can be large or run the other way; the % refers to the signal ratio
Target sequence (Q9NR56 whole entry, looked up): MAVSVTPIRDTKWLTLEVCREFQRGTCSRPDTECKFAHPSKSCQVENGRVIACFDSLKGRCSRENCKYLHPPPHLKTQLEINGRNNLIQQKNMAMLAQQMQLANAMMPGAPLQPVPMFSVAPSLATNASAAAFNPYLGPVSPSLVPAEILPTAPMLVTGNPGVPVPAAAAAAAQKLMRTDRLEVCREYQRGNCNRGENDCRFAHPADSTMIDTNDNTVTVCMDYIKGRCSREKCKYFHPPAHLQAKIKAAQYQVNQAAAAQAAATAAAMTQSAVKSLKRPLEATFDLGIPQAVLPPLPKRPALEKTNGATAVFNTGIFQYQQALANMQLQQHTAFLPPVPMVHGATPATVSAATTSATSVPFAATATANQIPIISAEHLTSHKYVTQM
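Inhibition of protein-RNA binding appears as loss of TR-FRET between terbium anti-His antibody on MBNL1-His and streptavidin-XL665 on biotin-(CUG)12. Activity is normalized to buffer-only and uninhibited-complex controls.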
Hits are given with their value; n = inactive; u = inconclusive; x = not tested or not shown; [ ] = dose if it differs, or a comment. The list is not random: actives were taken first. Their share in the collection is about 1.1%. Rule as the data show it, unless noted: active = activity change below about -65%; inconclusive = mostly about -30% to -63%; inactive = weaker than that.

SMILES	CtBP-E1A inh	Mito fusion act	uPA surface inh	Six1-Eya2 blk	MBNL1 CUG block
CC1CCCN(c2ccc([N+](=O)[O-])cc2C(=O)c2ccccc2)C1 (stereo not given)	n	n	0.159µM	n	n
O=C(Oc1coc(CSc2ncccn2)cc1=O)c1cccc([N+](=O)[O-])c1	n	n	n	n	u
Cn1c(=O)c2cc(S(=O)(=O)NCCC(=O)NCc3ccccc3Cl)ccc2n(C)c1=O	-81	n	x	-69	n
O=C(NCCO)c1ccc2c3n(nc2c1)-c1ccccc1CO3	x	n	2.82µM	n	u
COc1cccc(C#CC2=CC(=O)CC(C)(C)C2)c1	n	x	x	n	x
O=C(c1ccc(-c2ccccc2Cl)o1)N1CCN(c2ccccc2O)CC1	n	18µM	n	n	x
COc1ccc(CC(N)c2csc(NC(=O)Nc3ccc(OC)cc3)n2)cc1 (stereo not given)	n	x	x	n	x
O=C(Nc1nc2ccccc2s1)c1cnccn1	n	n	n	n	n
CCOC(=O)C1CCN(C2=C(NS(=O)(=O)c3ccc(Br)cc3)C(=O)c3ccccc3C2=O)CC1	x	n	n	-80	u
COc1ccc(NS(=O)(=O)c2cccc(-c3nnc(-c4ccccc4)o3)c2)cc1	n	12.6µM	n	n	u
Nc1c(Cl)ncnc1N/N=C/c1ccccn1	-86.3	u	n	-87.0	u
O=[N+]([O-])c1cc(Br)c(OCc2nnc(-c3ccccc3)o2)c(Br)c1	x	n	n	n	n
CC1CCCCN1S(=O)(=O)c1ccc2c(c1)oc(=O)n2CC(=O)Nc1ccc(Cl)cc1 (stereo not given)	x	n	x	x	x
Cc1cccc(-c2[nH]c(C(C)(C)C)nc2-c2ccc3nccnc3c2)n1	x	n	x	x	x
NC(=Nc1ccc(N)cc1)C(N)=Nc1ccc(N)cc1	u	n	n	-65.3	u
NC(=O)NC(=O)CC1S/C(=N/N=C/c2ccccc2)NC1=O (stereo not given)	n	n	n	n	n
O=C1c2ccccc2S(=O)(=O)N1CC1CC(c2ccccc2)=NO1 (stereo not given)	n	n	n	n	n
N#CC1=C(N)Oc2c(ccc3cccnc23)C1c1cccnc1 (stereo not given)	-92.2	n	n	-90.8	u
COc1cccc(/C=N/NC(=O)c2[nH]c(C)c(C(=O)N/N=C/c3cccc(OC)c3)c2C)c1	u	n	n	-68	n
CC[C@]12C(=O)N(C)C[C@H]([C@@H]3C(=O)N(Cc4ccccc4)C(=O)[C@@H]31)N2C(=O)c1ccc(C(F)(F)F)cc1	n	x	n	n	x
CCCCN(CCCC)CCNC(=O)CNC(=O)c1cccs1	n	31.6µM	x	n	n
CCCC[C@]12Cc3c(ccc4ccccc34)C(O1)C1=C(O2)C(=O)c2ccccc2C1=O	x	n[9.22 µM]	x	x	n[11.5 µM]
O=C(/C=C/c1ccc(O)c(O)c1)OCCc1ccccc1	n	2.6µM	0.89µM	n	x
Nc1c(Cl)cc(C2=NCCn3c2c2ccc([N+](=O)[O-])cc2[n+]3[O-])cc1Cl	x	u	3.98µM	n	x
O=C(N/N=C\c1c(O)ccc2ccccc12)c1ccc(Cn2cccn2)o1	-73	n	n	-86	n[11.5 µM]
SMILES	CtBP-E1A inh	Mito fusion act	uPA surface inh	Six1-Eya2 blk	MBNL1 CUG block
C[C@@H]1Cn2cnc(C(=O)N[C@@H](C)c3ccccc3)c2C(=O)N1	n	x	x	n	x
COc1cccc(/C=N\NC(=O)c2ccc(Cn3cc(Br)c([N+](=O)[O-])n3)o2)c1O	-74	n	n	u	n
CC(=O)NC(c1ccccc1)c1cc([N+](=O)[O-])c2cccnc2c1O (stereo not given)	-91	n	n	-94	n
COc1cc2c(cc1OC)C(C)N(C(=O)c1cc3c(s1)-c1c(C)cccc1OC3)CC2 (stereo not given)	n	25.1µM	n	n	n
COc1cccc(Nc2nc(C(N)Cc3ccccc3)cs2)n1 (stereo not given)	n	x	x	n	x
Cn1c(=O)c2c(n3c4ccccc4nc13)NC(=O)CC2c1cccc(F)c1 (stereo not given)	x	n	x	x	x
C/C(=N\Nc1ncnc2sc(C)c(C)c12)c1ccccn1	-94	n	n	-73	n

Assay outcomes: PubChem, National Center for Advancing Translational Sciences (NCATS)
